15 compounds from PubChem BioAssay (NCI) can be followed below.

Several values for one entry are separate records, joined by “and”; a condition that tells them apart may be missing. Equal values may be shown once. About 83,000 compounds went through this panel and 20% of them were active in at least one assay; those are over-represented in the sample as a whole.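 96-well plates, one dose, 48 hours. Percent growth reported; active if below 10.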 Values without a mark were called inactive. Activity calls are given as the source filed them.

The experiment deals with MDA-MB-468 breast. The experiment in a line: NCI-60 one-dose screen, 48 h (100 = growth as untreated, 0 = no growth, -100 = all killed). The note with it: 10 µM unless noted.
For the compound `O=C(/C=C/c1ccc2ccccc2c1)Nc1ncc(Cc2ccccc2)s1`, the growth is 64%.

On to `N#CC1C(C#N)C(C(=O)c2ccc(Br)cc2)N2c3ccccc3C=CC12` (stereo not given), for which the growth is -7.38% (active).

On to `NC(=O)c1c(NC(=O)c2cccc(OC(F)(F)F)c2)sc2c1CCC(=O)C2`, for which the growth is 42%.

For the compound `Cc1cccc(Cl)c1N`, the growth is 110%.

For the compound `O=C(CSc1nnc(Cc2ccccc2Nc2c(Cl)cccc2Cl)n1-c1ccccc1)N1N=C(c2ccc3ccccc3c2)CC1c1ccc(Cl)cc1` (stereo not given), the growth was 114%.

Take `CSc1nn(-c2ccccc2)c2ncnc(Oc3ccccc3)c12`: the growth is 88.6%.

Consider `CN1CCN(c2nc(-c3csc(-c4ccccc4)n3)cc3ccccc23)CC1`, for which the growth is -71.9% (active).

On to `C=C1C(=O)O[C@H]2[C@H]1CC/C(COC(=O)OCCCCCOC(=O)OC/C1=C/CC[C@@]3(C)O[C@H]3[C@H]3OC(=O)C(=C)[C@@H]3CC1)=C\CC[C@@]1(C)O[C@@H]21`, for which the growth is -38.5% (active).

In the case of `S=C(c1cccs1)N1CCN(c2cccc(Cl)c2)CC1`, the growth was 85.8%.

Consider `C=C(c1ccc(C(=O)O)cc1)c1cc2c(cc1C)C(C)(C)CCC2(C)C`, for which the growth is 109% and 103%.

On to `CC1=CC(c2ccco2)=C2C(N)=NNC2N1` (stereo not given), for which the growth is 104%.

Regarding `O=C(NNc1nc(N2CCCC2)nc(N2CCCC2)n1)c1ccccc1`, the growth is 112%.

Turning to `O=[N+]([O-])/C(=C/C=C/c1ccccc1)c1ccccc1`, the growth was 2.79% (active).

Regarding `COc1ccc(-c2cnc(-c3ccc(Cl)cc3)[nH]2)cc1OC`, the growth is 84.7%.

Take `N#CC(C#N)=C/C=C/c1cccc([N+](=O)[O-])c1`: the growth is -56.4% (active) and -30.4% (active).
